Screens as filed in PubChem.
This is a sample that favours compounds with a hit; in the whole collection about 7.5% have one here.
NPC1 prom act – activators of NPC1 promoter. Huh7 NPC1 promoter luciferase reporter, 24 h. Potency, µM (top dose mostly 9.22 µM), for the others: top-dose activation, hits mostly activators. hit rate 2.4% among 320,000. AID 485313; also: % of control where 0% means no effect; nearly all actives have a fitted effect of over 60% in size
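Stably transfected Huh7 (NPC1 promoter→luciferase), 1500 cells/well in Opti-MEM + 10% FBS, 2 h settle, then compound 24 h at 37 °C. Luminescence after 10 min with Amplite reagent.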
SMN2 splice enh – enhancers of SMN2 splice variant expression; hit rate 2.8% among 210,000; HEK293 SMN2-luciferase splicing reporter, luminescence, 30-36 h; Potency, µM (series often up to 46.1 µM), for inactives: at the highest dose activity change, positive = activation, usual class: activators; also: % of control where 0% means no effect; nearly all actives have a fitted effect of over 55% in size
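HEK293 cells carry an SMN2 […]–luciferase reporter in which exon 7 inclusion puts luciferase in frame. Cells were plated 10-12 h before compound addition, then incubated 30-36 h at 37C. ONE-Glo luminescence was read; sodium butyrate at 4.5 mM final served as control.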
ELG1 genotox – induces genotoxicity in HEK293T cells with luciferase-tagged ELG1; HEK293T ELG1-luciferase reporter, luminescence, 16 h; hit rate 1.3% among 330,000; AID 504466; Potency, µM (series often up to 46 µM), for the others: at the top dose activity change, positive = activation, hits mostly activators; also: % of control where 0% means no effect; nearly all actives have a fitted effect of over 60% in size
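DMSO vehicle served as control against compound-treated ELG1-luciferase HEK293T cells; exposure lasted 16 hr at 37 °C and 5% CO2, followed by ONE-Glo luminescence detection after 30 min.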
Rab9 promoter act – Rab9 promoter activation; Huh7 Rab9 promoter-luciferase reporter, luminescence, 24 h; Potency, µM (doses to about 9.22 µM), for the others: at the highest dose activation, negative = inhibition, hits mostly activators; hit rate 2.8% among 320,000; AID 485297; also: % of control where 0% means no effect; nearly all actives have a fitted effect of over 60% in size
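Promoter activation is measured as luciferase luminescence in Huh7 cells stably transfected with a Rab9 promoter–luciferase construct, following 24 h compound exposure at 37 °C and 10 min reagent incubation at ambient temperature.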
FLuc counter – firefly luciferase modulation, counter-screen for miR-21 project. Potency, µM (titrated, usually from 57.5 µM), inactives show at the top dose activity change, negative = inhibition, hits mostly inhibitors. P08659. hit rate 6.9% among 360,000. purified FLuc, Km substrates, luminescence inhibition. AID 588342;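 also: plate controls were vehicle for no effect and reference inhibitor for full effect; nearly all actives have a fitted effect of over 55% in size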
Target sequence (P08659 whole entry, looked up): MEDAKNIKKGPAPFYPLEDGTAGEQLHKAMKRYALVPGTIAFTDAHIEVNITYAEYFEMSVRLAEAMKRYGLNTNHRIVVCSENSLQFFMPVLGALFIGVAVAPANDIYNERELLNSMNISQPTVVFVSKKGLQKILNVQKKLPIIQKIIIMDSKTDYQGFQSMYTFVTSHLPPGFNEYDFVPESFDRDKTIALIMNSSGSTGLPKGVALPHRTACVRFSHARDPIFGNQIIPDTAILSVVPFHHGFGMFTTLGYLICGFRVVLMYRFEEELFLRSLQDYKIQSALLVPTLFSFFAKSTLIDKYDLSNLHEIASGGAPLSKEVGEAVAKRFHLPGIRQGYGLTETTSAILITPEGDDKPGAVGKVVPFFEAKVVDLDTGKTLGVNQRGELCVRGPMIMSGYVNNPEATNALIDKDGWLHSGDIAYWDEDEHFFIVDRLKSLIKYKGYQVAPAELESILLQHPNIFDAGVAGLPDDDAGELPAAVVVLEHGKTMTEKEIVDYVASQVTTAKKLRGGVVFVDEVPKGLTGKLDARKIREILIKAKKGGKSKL
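Purified P. pyralis luciferase (10nM final) with 10uM D-luciferin and 10uM ATP (Km levels) in 50mM Tris acetate pH 7.5, 10mM Mg acetate, 0.01% Tween-20, 0.05% BSA; qHTS 6-point titration, ~60 µM downward; luminescence read.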
An asterisk follows results filed as active; ? = inconclusive; · = not tested or not shown; [ ] = remark or other dose. Calls follow the shape of the dose curve; as a rule, active = well fitted curve in the direction sought with a large enough effect; inconclusive = small, poorly fitted or top-dose-only effect, or another doubt; inactive = no such curve, though single readings can be large; an effect the other way counts as inactive or inconclusive. Potency is read from the fitted curve at half-maximal effect.

SMILES | NPC1 prom act | SMN2 splice enh | ELG1 genotox | Rab9 promoter act | FLuc counter
COc1ccc(-c2nc(C)c(CCNC(=O)C(=O)Nc3ccccc3F)s2)cc1 | · | · | · | · | -4%
Fc1cccc(CNCC2CCCO2)c1 (configuration not stated) | 8% | · | -2% | 4% | -5%
COC(=O)c1sc(-c2cccs2)cc1N | ? | · | ? | 27% | 12µM*
CC(C)CCNC(=O)C(c1ccncc1)N(Cc1cccs1)C(=O)Cn1nnc(-c2ccc(F)cc2)n1 (configuration not stated) | -10% | -6% | 3% | -5% | 4%
COc1ccc(CNC(=O)c2cc(-c3ccco3)on2)cc1 | 0% | 7% | 3% | 8% | -9%
O=C(COC(=O)C1CCN(c2ccc(C(F)(F)F)cn2)CC1)c1ccc(Cl)cc1 | -3% | · | 11% | 2% | ?
CCc1nnc(NC(=O)CSc2nc3c([nH]c4ccccc43)c(=O)n2-c2ccc(Cl)cc2)s1 | · | · | · | · | 3%
COc1ccc2cc(CCNC(=O)c3ccco3)c(=O)[nH]c2c1 | 1.6µM* | · | 10µM* | 1.4µM* | 12µM*
COc1ccc(-n2nc3ccc(NS(C)(=O)=O)cc3n2)cc1Cl | ? | 25% | 16µM* | 25% | 3.4µM*
COCCN(CCOC)c1ncnc2c1cnn2-c1ccc(Cl)cc1 | ? | ? | 10µM* | ? | 15µM*
O=c1sc2ccccc2n1CCOc1ccccc1 | ? | ? | 21µM* | ? | 13µM*
O=C(Nc1cccc(C(F)(F)F)c1)c1ccco1 | 2% | 26% | 4% | -6% | -19%
O=C(CCc1ccc(S(=O)(=O)N2CCOCC2)cc1)OCc1nc2ccccc2s1 | -3% | -42% | ? | 6% | 21µM*
COc1ccc(Nc2nnc(-c3ccc(O)cc3)c3ccccc23)cc1C(N)=O | -6% | -5% | 0% | -3% | ?
Cc1ccc(-c2cc(C(=O)NCc3ccco3)c3ccccc3n2)o1 | -6% | -7% | -9% | 14% | 12µM*
CC(C)N(CCO)C(=O)C(c1ccccc1)c1ccccc1 | 4% | · | 3% | -8% | -10%
COCC(C)n1c(C)cc(C(=O)CSc2nnnn2C2CCCC2)c1C (configuration not stated) | ? | · | ? | ? | 4.3µM*
Cc1ccc(NC(=O)Cn2nnc3ccccc32)cc1 | ? | · | ? | 3.5µM* | 17µM*
COC(=O)Cc1[nH]n(-c2nc3ccccc3s2)c(=O)c1C(C)=Nc1ccc(C)cc1 | -34% | -94% | -12% | -44% | ?
CC1=CC(=C2C(=O)c3ccccc3C2=O)C=C(C)N1Cc1ccco1 | 2.2µM* | 14µM* | 18% | 1.6µM* | 3.4µM*
O=C(CSc1nnc(Nc2ccccc2F)s1)NC1CCS(=O)(=O)C1 (configuration not stated) | · | · | 2% | · | ·
Cc1nc(/C(N)=N/OC(=O)c2cccc(Cl)c2)c(C(F)(F)F)o1 | 1% | · | -1% | -5% | ?
O=C(Nc1cc2ccccc2oc1=O)c1ccccc1 | 0.4µM* | 0.89µM* | ? | 0.18µM* | 0.43µM*
CCOC(=O)N1CCN(c2ncnc3c2cnn3-c2ccc(OC)cc2)CC1 | 2% | 4% | 2% | -2% | -1%
COc1cccc(NC(=O)c2ccncc2)c1 | 2% | -2% | -3% | -4% | -5%
SMILES | NPC1 prom act | SMN2 splice enh | ELG1 genotox | Rab9 promoter act | FLuc counter
O/N=C/c1ccc(OCC(O)COc2ccc(/C=N/O)cc2)cc1 | 1% | -9% | -1% | 2% | 15µM*
Cn1c(=O)c(=O)n(C)c2cc(S(=O)(=O)N3CCN(Cc4ccccc4)CC3)ccc21 | 1% | 10% | -1% | 3% | 4%
CCOC(=O)CSc1nc2cc(OC)ccc2cc1C#N | 0.79µM* | 11µM* | 0.82µM* | 1.3µM* | ?
O=C(O)c1ccccc1N/N=C/c1cc(Br)cc(Br)c1O | 1.6µM* | · | ? | 1.4µM* | 7.6µM*
COc1cccc(/C=N/NC(=O)c2cc(-c3cccn3C)n[nH]2)c1O | -28% | -96% | 6% | -43% | 27µM*
CCn1cc(C2N3CC4(C)CN2CC(C)(C3)C4=O)c2ccccc21 (configuration not stated) | -2% | 2% | 2% | -1% | 4%
CCN1CCN(S(=O)(=O)c2ccc(Br)s2)CC1 | -1% | -10% | -1% | 1% | 4%
O=C(Nc1ccc(CN2CCOCC2)cc1)c1ccc(Br)o1 | 3.2µM* | · | ? | ? | 19µM*
CCC(CC)C(=O)Nc1ccc2nc(SCc3ccccc3)sc2c1 | · | · | · | · | -2%
Cc1ccc(NC(=O)c2ccc3c(c2)OCO3)cc1S(=O)(=O)N1CCOCC1 | 0% | · | -2% | 14% | ·
COc1ccc2nc(NC(=O)CN(C)S(=O)(=O)c3cccs3)sc2c1 | 18% | 3% | -4% | 18% | 17µM*
CC(C)(C)c1nc2sc3c(c2c(=O)o1)CCCC3 | 1% | 3% | 3% | 2% | -7%
O=C(CCCOc1ccccc1)Nc1nc2ccccc2[nH]1 | ? | · | ? | ? | 11µM*
CC(=O)c1ccc(Sc2ccccn2)c([N+](=O)[O-])c1 | 0% | · | 0% | -2% | 7%
COc1ccc2nc(NC(=O)CSc3nnnn3C)sc2c1 | 2.8µM* | · | 14% | 3.2µM* | ?
CN(CC(=O)Nc1ccccc1F)Cc1cccs1 | 2% | · | 1% | 4% | -1%
CCOCCn1cnc2sc(C(=O)Nc3ccccc3C(=O)OC)c(C)c2c1=O | · | · | · | · | -4%
O=C(Nc1ccccc1-c1ccccc1)c1ccc(Cl)c([N+](=O)[O-])c1 | -2% | -1% | ? | -1% | 5%
COc1ccc(C(=O)Oc2ccc(F)cc2C(=O)/C=C/c2ccc(OC)c(OC)c2)cc1 | 0% | -16% | 14% | -6% | -1%
N#Cc1ccc(OC(=O)c2cc(-c3ccc4c(c3)OCCO4)on2)cc1 | · | · | · | · | 21µM*
O=C(CSc1nnc(-c2ccccc2)n1Cc1ccco1)Nc1ccc(S(=O)(=O)N2CCCC2)cc1 | 1% | -27% | -12% | 1% | 2%
COc1ccc(S(=O)(=O)Nc2ccc3oc(C)c(C(=O)O)c3c2)cc1 | -1% | 9% | 0% | 3% | 0%
Cc1ccccc1Nc1cc(C(=O)NCc2ccco2)c2ccccc2n1 | -6% | -9% | -7% | -4% | 15µM*
CN(C)S(=O)(=O)Nc1ccc(-c2cn3ccsc3n2)cc1 | · | · | · | · | 27µM*
CCOc1cccc(C(=O)Nc2ccc(S(=O)(=O)Nc3cc(C)on3)cc2)c1 | 1% | · | 6% | -1% | ?
CCOC(=O)NC(=S)c1ccc[nH]1 | 1% | -7% | 2% | 0% | -1%
O=C(CSc1ccccc1)Nc1cccc(S(=O)(=O)N2CCCC2)c1 | 4% | 10% | -2% | 14% | ?
Cc1ccc(/C=N/n2c(C)nc3ccccc3c2=O)s1 | ? | ? | 14% | 3.5µM* | ?
